An excerpt weighted towards active compounds, which were near 4.5% of everything screened.
tim23-1 inh: growth inhibitors of tim23-1 mutant yeast. S. cerevisiae tim23-1 growth, BacTiter-Glo luminescence, 24 h. inhibition, % at 20 µM. hit rate 1.3% among 330,000;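 active = growth inhibition of the mutant yeast at or above 50%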;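 note: temperature-sensitive mutant grown at 25 °C; plate controls were DMSO-treated mutant yeast for no effect and medium wells lacking yeast for full effect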
tim10-1 inh: tim10-1 yeast growth inhibition | inhibition, % at 20 µM | hit rate 2.2% among 330,000 | AID 463190 | S. cerevisiae tim10-1 ts strain growth, BacTiter-Glo, 24 h;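 active = inhibition of at least 40%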;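 note: mutant grown at 25 °C; 0% = DMSO wells with yeast and 100% = wells holding no yeast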
TIM10 inh: inhibits growth of TIM10 yeast strain; S. cerevisiae TIM10 strain growth, BacTiter-Glo luminescence, 24 h; inhibition, % at 10 µM; hit rate 1.4% among 330,000; AID 463195;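 active = inhibition of 40% or more at the single tested concentration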;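 note: wild-type TIM10 isogenic control strain grown at permissive 25 °C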
SKKanGAS inh: blocks kanamycin growth of S. pyogenes SKKanGAS strain; BacTiter-Glo, 6 h; inhibition, % at 7.5 µM; hit rate 1.3% among 300,000; AID 1662;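 active = mean replicate score, as percent of positive control median, at least 50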;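 note: strain carries kanamycin resistance gene driven by streptokinase promoter and grows in 40 µg/ml kanamycin; loss of luminescence reflects streptokinase promoter inhibition or plain growth inhibition; 0% = median of DMSO wells and 100% = positive control at its reference dose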
PfHsp90 yeast 2: growth inhibition of yeast expressing Plasmodium Hsp90; inhibition, % at 9.4 µM; S. cerevisiae expressing PfHsp90, BacTiter-Glo ATP, 48 h; yeast lacking PDR1 and PDR3 efflux regulators; hit rate 0.32% among 310,000;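 active = every replicate shows inhibition above about 80%, whatever the replicate mean, limit read from the data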;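 note: 0% = DMSO neutral controls and 100% = 20 µM radicicol positive controls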
NALP3 yeast inh: blocks the NALP3 inflammasome reconstituted in yeast; Yeast reconstituted NLRP3/ASC/caspase-1, beta-gal luminescence, 24 h; inhibition, % at 10 µM; hit rate 0.39% among 330,000;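 active = inhibition of 50% or more; inactive = inhibition below 50%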;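 note: plate controls were induced DMSO wells for no effect and uninduced yeast grown without galactose for full effect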
tim23-1 conf: tim23-1 yeast growth inhibition, confirmed | shares compounds with tim23-1 inh | S. cerevisiae tim23-1 growth, BacTiter-Glo luminescence, 24 h | inhibition, % at 20 µM | hit rate 83% among 4,400;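 active = inhibition above about 39% in either of two replicate wells at 20 µM, limit read from the data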;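 note: temperature-sensitive tim23-1 mutant grown at 25 °C; 0% = DMSO wells with yeast and 100% = medium wells without yeast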
Numbers without * were called inactive; x = not tested or not shown.

SMILES	tim23-1 inh	tim10-1 inh	TIM10 inh	SKKanGAS inh	PfHsp90 yeast 2	NALP3 yeast inh	tim23-1 conf
Cc1cccc(N(Cc2ccccc2)C(=O)c2cccc(S(=O)(=O)N3CC(C)OC(C)C3)c2)c1 (configuration not stated)	31	23	31	-2	22	9	x
COc1ccccc1N(C)S(=O)(=O)c1ccc(C(=O)N(C)Cc2ccc(OC(F)F)cc2)cc1	22	27	11	x	-22	9	x
O=C(Nc1ncc(Cc2cccc(Cl)c2)s1)C1CCCO1 (configuration not stated)	50*	28	28	4	-10	22	43*
C/C(=N\OCC(=O)N/N=C/c1ccccc1O)c1cccs1	56*	15	30	17	x	5	57*
COc1cccc(CN(CC(=O)NCc2ccccc2)S(=O)(=O)CCl)c1	8	8	7	x	-8	-4	x
COCC(C)N1CCC(Oc2cccc(C(=O)NCCc3ccccc3)c2)CC1 (configuration not stated)	-5	4	-5	-10	5	8	x
O=Cc1cccnc1SCc1ccccc1	57*	17	15	9	-7	9	61*
CCN(CC)S(=O)(=O)c1ccc(N/N=C/c2cc(OC)c(OC)cc2OC)nc1	-40	-16	-29	0	-18	-6	x
COCCCNC(=O)CSc1nc2cc(S(=O)(=O)N3CCCCC3)ccc2o1	1	25	6	-3	9	-5	x
C/C(=N\Nc1nc(-c2ccccc2)cs1)c1cccs1	22	28	18	10	-3	9	x
CCOC(=O)CSC1=C(C#N)C(c2ccc(C)s2)CC(=O)N1 (configuration not stated)	58*	-2	22	-11	18	23	46*
COc1ccccc1NC(=O)c1nc(S(=O)(=O)Cc2ccccc2)ncc1Cl	53*	28	36	13	21	14	48*
CCOC(=O)/C(=C/c1ccc(OC(=O)c2ccncc2)cc1)C(C)=O	53*	20	27	x	-67	20	70*
CC(C)OC(=O)c1cccnc1SCc1cc(=O)n2ccccc2n1	65*	28	8	-17	-3	24	44*
O/C(=C\c1nc2ccccc2[nH]1)c1cccs1	28	-1	31	24	-56	32	x
Brc1ccc(OCc2nc(-c3ccccn3)n[nH]2)cc1	52*	19	6	2	-25	42	53*
COc1ccc(S(=O)(=O)N2CCCCC2)cc1NS(=O)(=O)c1ccc(CNC(C)=O)cc1	2	2	2	x	-32	25	x
COc1cc2c3nc4n(c(=O)c3n(CC(=O)N3CCCC3)c2cc1OC)CCS4	x	x	x	x	7	x	x
O=c1c2ccc([N+](=O)[O-])cc2ncn1CCOc1ccc(Cl)cc1	62*	7	39	5	45	16	65*
Oc1c(Cl)cc(CN2CCOCC2)c2cccnc12	51*	26	15	x	x	-16	39
CCC1CN(C(=O)NCc2ccc(C)cc2)c2ccccc2O1 (configuration not stated)	21	15	-7	2	-13	27	x
CN(C(=O)COC(=O)c1c2c(nc3ccccc13)CCCC2)c1c(N)n(Cc2ccccc2)c(=O)[nH]c1=O	10	-8	-3	-1	30	-8	x
O=C(c1ccc(F)cc1)N(C(=O)c1ccc(F)cc1)c1ncccn1	55*	32	33	5	-34	-7	47*
Cc1ccccc1OCc1nc2ccccc2c(=O)n1NC(=O)c1ccco1	53*	20	10	5	-5	9	38
COc1ccc(C(C[N+](=O)[O-])c2c(-c3ccccc3)cc3ccccn23)cc1OC (configuration not stated)	50*	35	31	0	x	16	62*
CC(C)c1ccc(NC(=S)NCCc2c[nH]c3ccccc23)cc1	52*	37	15	2	-13	19	37
Oc1ccc(C2C[C@H]3CC[C@@H]2C3)cc1O (some centres not stated)	52*	17	26	3	-60	2	25

Screens: PubChem, several laboratories
